{
  "source": "PubChem BioAssay (Tox21)",
  "note": "Several values for one entry are separate records, joined by “and”; a condition that tells them apart may be missing. Equal entries are not always repeated. Values without a mark were called inactive. Activity calls are given as the source filed them. Calls follow the shape of the full dose curve. % is scaled to controls: 0 for no effect and ±100 for the full control effect; potency is read from the fitted curve at half-maximal effect.",
  "data": [
    {"test": "qHTS assay to identify small molecule agonists of the sonic hedgehog signaling (Shh) pathway (AID 1259368); also: nearly all actives have a fitted effect of over 15% in size;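 as to activity change: NIH/3T3-derived 3T3Gli1-Luc cells carrying a stable Gli1-driven firefly luciferase reporter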", "conditions": "NIH/3T3 Gli1-Luc reporter, luciferase, 24 h; series mostly up to 92.4 µM; activity change: at the top concentration", "from_the_text": "National Center for Advancing Translational Sciences [NCATS]\nNIH Chemical Genomics Center [NCGC]\nU.S. Environmental Protection Agency [EPA]\nNational Institutes of Environmental Health Sciences [NIEHS]\nNational Toxicology Program [NTP]\nThe sonic hedgehog (Shh) pathway is essential for normal embryonic development. Dysregulation of the Shh pathway can cause severe developmental defects in organs. Therefore chemicals that interfere with the pathway are potential developmental toxicants. A cell line designated 3T3Gli1-Luc (DMB/OARSA/CFSAN/FDA, Laurel, MD), a NIH/3T3 derived clone containing stably integrated Gli1-Luc reporter is used to detect chemical interference of the Shh pathway, by changes in the expression of the firefly Luc gene under the control of the Gli1 transcriptional response element. This cell line was used to screen Tox21 libraries for identifying and prioritizing the potential developmental toxicants that interfere Shh pathway.\n3T3 Gli1-Luc cells were dispensed at 2,000 per well in 5uL of culture medium into white solid bottom 1536-well plates (Greiner Bio-One, Monroe, NC) using a Multidrop Combi (Thermo Scientific, Waltham, MA) dispenser. The assay plates were incubated at 37 C and 5% CO2 for 4hr, and then 23nL of compounds dissolved in DMSO and positive control were transferred using a Pintool station (Wako, San Diego, CA). The assay plates were incubated at 37C and 5% CO2 for 24hr. For luciferase read, 4uL of Amplite Luciferase reporter gene assay reagent (AAT Bioquest, Inc. Sunnyvale, CA) was added to each well of the assay plates using Flying Reagent Dispenser (FRD, Aurora Discovery, San Diego, CA) and incubated at room temperature for 30min. The luminescence signal was measured using a ViewLux plate reader (Perkin Elmer, Shelton, CT).", "values": [
      {"smiles": "C=CC(=O)NCNC(=O)C=C", "activity change": "1.27%"},
      {"smiles": "O=C(OC1CCCCC1)c1ccccc1C(=O)OC1CCCCC1", "activity change": "-3.3%"},
      {"smiles": "CN1C(=O)C(O)N=C(c2ccccc2)c2cc(Cl)ccc21", "note": "(stereo not given)", "activity change": "-3.84%"},
      {"smiles": "O=C(O)C1(c2ccc3c(c2)OC[C@H](Cc2ccc(-c4ccccc4)cc2)[C@H]3O)CCCC1", "activity change": "-2.73%"},
      {"smiles": "Clc1cc(Cl)c(Cl)c(Cl)c1", "activity change": "-2.27%"},
      {"smiles": "Cc1c(F)c(F)c(COC(=O)C2C(/C=C(\\Cl)C(F)(F)F)C2(C)C)c(F)c1F", "note": "(stereo not given)", "activity change": "1.03%"},
      {"smiles": "CCCCCCCCCCOC(=O)c1ccccc1C(=O)OCCCCCCCCCC", "activity change": "-0.201%"},
      {"smiles": "COC(=O)C(Cl)C(=O)OC", "activity change": "-0.412% [at 42.5 µM, hits give high values]"},
      {"smiles": "CCCN(CC1CC1)c1c([N+](=O)[O-])cc(C(F)(F)F)cc1[N+](=O)[O-]", "activity change": "0.0713%"},
      {"smiles": "CCOC(=O)C(Cl)C(C)=O", "note": "(stereo not given)", "activity change": "0.135%"},
      {"smiles": "Cn1cc[n+](C)c1", "note": "(tested in a mixture with another compound)", "activity change": "0.43%"},
      {"smiles": "O=C(CBr)Nc1ccc(Cl)cc1C(=O)c1ccccc1F", "activity change": "-0.21% [at 42.5 µM, hits give high values]"},
      {"smiles": "O=C(N[C@H](c1ccccc1)[C@@H]1CN2CCC1CC2)c1c(Cl)ccc(C(F)(F)F)c1Cl", "activity change": "-12.7%"},
      {"smiles": "CCCCNP(N)(N)=S", "activity change": "0.123%"},
      {"smiles": "O=C(O)CC(Cl)C(=O)O", "note": "(stereo not given)", "activity change": "2.64%"},
      {"smiles": "COP(=S)(OC)Oc1cc(Cl)c(I)cc1Cl", "activity change": "0.0365%"},
      {"smiles": "C[C@]12CC[C@H]3[C@@H](CCC4=CC(=O)CC[C@@H]43)[C@@H]1CC[C@@H]2OC(=O)CCC1CCCCC1", "activity change": "1.31% [at 42.5 µM, hits give high values]"},
      {"smiles": "II", "activity change": "-3.42%"},
      {"smiles": "O=C(CBr)c1ccccc1", "activity change": "5.54%"},
      {"smiles": "O=C(NC(=O)c1c(F)cccc1F)Nc1cc(Cl)c(Oc2ncc(C(F)(F)F)cc2Cl)c(Cl)c1", "activity change": "-0.228%"},
      {"smiles": "O=C(O)C(F)(F)C(F)(F)C(F)(F)C(F)(F)C(F)(F)C(F)(F)C(F)(F)C(F)(F)C(F)(F)C(F)(F)F", "activity change": "4.78%"},
      {"smiles": "[CH3][Sn]([CH3])([Cl])[Cl]", "Potency": "7.82 µM (active) and 24.3 µM (active)"},
      {"smiles": "CCCN(CCCl)c1c([N+](=O)[O-])cc(C(F)(F)F)cc1[N+](=O)[O-]", "activity change": "1.4%"},
      {"smiles": "ClP(Cl)(Cl)(Cl)Cl", "activity change": "0.327%"},
      {"smiles": "CCOP(=S)(OCC)Oc1nc(Cl)c(Cl)cc1Cl", "Potency": "inactive"},
      {"smiles": "NS(=O)(=O)C(F)(F)C(F)(F)C(F)(F)C(F)(F)C(F)(F)C(F)(F)C(F)(F)C(F)(F)F", "activity change": "8.84%"},
      {"smiles": "BrCC(Br)C1CCC(Br)C(Br)C1", "note": "(stereo not given)", "activity change": "-2.21%"},
      {"smiles": "NC(=O)CI", "activity change": "0.744%"},
      {"smiles": "CC(C)(Cl)[N+](=O)[O-]", "activity change": "2.04%"},
      {"smiles": "COC(N)=O", "activity change": "-1.05%"},
      {"smiles": "C=COC(C)=O", "activity change": "0.893%"},
      {"smiles": "COc1cc(CC(C)N)cc2c1OCO2", "note": "(stereo not given)", "activity change": "0.216%"},
      {"smiles": "CN1C[C@H](CNC(=O)OCc2ccccc2)C[C@@H]2c3cccc4c3c(cn4C)C[C@H]21", "activity change": "-3.3% [at 42.5 µM, hits give high values]"},
      {"smiles": "CCn1cc[n+](C)c1", "Potency": "inactive"},
      {"smiles": "ClCc1ccccc1", "activity change": "6.87%"},
      {"smiles": "O=S(=O)(O)C(F)(F)C(F)(F)C(F)(F)C(F)(F)F", "activity change": "5.78%"},
      {"smiles": "CC(c1ccc(O)cc1)(c1ccc(O)cc1)c1ccc(O)cc1", "activity change": "-11.7%"},
      {"smiles": "Nc1ccc([N+](=O)[O-])cc1[N+](=O)[O-]", "activity change": "-0.297%"},
      {"smiles": "O=NN1CCNCC1", "activity change": "0.451%"},
      {"smiles": "BrCCCCBr", "activity change": "1.22%"}
    ]}
  ]
}
